Assay results from PubChem BioAssay (NCI).
“And” between values parts separate entries of the source, which are not always exact repeats. Equal entries are not always repeated. About 83,000 compounds went through this panel and 20% of them were active in at least one assay; those are over-represented in the sample as a whole.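 Interpretation: 100, growth as untreated; towards 0, rising growth inhibition; 0, no net growth; 0 to -100, cell death. Compounds scoring below 10 were considered active.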 The source made the active and inactive calls.

test system: MDA-MB-468 breast; test: NCI-60 one-dose screen, 48 h (100 = growth as untreated, 0 = no growth, -100 = all killed); details: 10 µM unless noted
Method: Growth inhibition of the MDA-MB-468 human Breast tumor cell line is measured as a screen for anti-cancer activity. Cells are grown in 96 well plates and exposed to the test compound for 48 hours. Compounds are tested at a single concentration, which is 10^-5 M for most compounds. The reported endpoint is percent growth (GI% or GIPRCNT), where numbers from 0 - 100% represent growth inhibition, and numbers from -100% - 0 represent cell death. For example, a value of 40 represents 60% growth inhibition. A value of 0 means no net growth occurred over the course of the experiment. A value of -40 indicates 40% of cells at the beginning of the experiment died by the end of the experiment. A value of -100 means all cells are dead at the end of the experiment.
NCI-60 Human Tumor Cell Lines Screen was performed using the standard one-dose NCI protocol, which is described in more detail at https://dtp.cancer.gov/discovery_development/nci-60/default.htm.
Compounds with GIPRCNT values below 10 were considered active. Activity score was based on GIPRCNT using the following formula: […]
Score is 0 for GIPRCNT values of 100 or above, 50 for GIPRCNT values of 0, and 100 for GIPRCNT values of -100.

SMILES | growth
COc1cc([C@@H]2c3cc4c(cc3[C@H](OC(C)=O)[C@H]3COC(=O)[C@H]23)OCO4)cc(OC)c1OC | 44.6% (inactive)
CC(=O)O[C@H]1C(=O)[C@@]2(C)[C@H]([C@H](OC(=O)c3ccccc3)[C@]3(O)C[C@H](OC(=O)[C@H](OC(=O)OC[C@H]4COC(C)(C)O4)[C@@H](NC(=O)c4ccccc4)c4ccccc4)C(C)=C1C3(C)C)[C@]1(OC(C)=O)CO[C@@H]1C[C@@H]2O | -16.3% (active)
CCOC(=O)[C@@H](C)C[C@H](Cc1ccccc1)NC(=O)c1csc([C@@H](C[C@H](C(C)C)N(C)C(=O)[C@@H](NC(=O)[C@H]2CCCCN2C)C(C)(C)C)OC(C)=O)n1 | 10.7% (inactive)
C[C@@H]1O[C@@H](O[C@H]2C[C@@H](O)[C@]3(CO)C4C(CC[C@]3(O)C2)[C@@]2(O)CC[C@H](C3=CC(=O)OC3)[C@@]2(C)C[C@H]4O)[C@H](O)[C@H](O)[C@H]1O (stereo not given in full) | -68.2% (active)
CC(C)OC(=O)[C@H](C)NP(=O)(Oc1ccccc1)C1CCCN(O)C1=O (stereo not given in full) | 96.9% (inactive)
CCCCN1CCCC[C@@H]1C(=O)N[C@H](C(=O)N(C)[C@H](C[C@@H](OC(C)=O)c1nc(C(=O)NC2CCC(C(=O)OC)CC2)cs1)C(C)C)C(C)C (stereo not given in full) | 17.4% (inactive)
Cc1cc(C(C)(C)C)ccc1O | 99.3% (inactive)
Cn1cc(C=O)c2nccnc21 | 98.1% (inactive)
CNC(=O)Oc1ccccc1 | 101% (inactive)
CC1=C2C(=C[C@@](C)(COC(=O)c3ccc(S(=O)(=O)F)cc3)[C@@H]2OC(=O)c2ccc(S(=O)(=O)F)cc2)C(=O)[C@](C)(O)C12CC2 | -76.8% (active)
COC(=O)[C@@H](C[C@H](Cc1ccccc1)NC(=O)c1csc([C@@H](C[C@H](C(C)C)N(C)C(=O)[C@@H](NC(=O)[C@H]2CCCCN2C)C(C)C)OC(C)=O)n1)NC(=O)OCc1ccccc1 | 16.5% [9.5 µM] (inactive)
NS(=O)(=O)c1nc[nH]c1[N+](=O)[O-] | 103% (inactive)
ClCCN(CCCl)C(c1ccccc1)c1ccc(Cl)cc1 (stereo not given) | 35.1% (inactive)
[O-][n+]1ccccc1S | 85.2% (inactive)
CCn1cnc2c(Nc3cccc(Cl)c3)nc(N[C@@H]3CCCC[C@@H]3N)nc21 | -22% (active)
Cc1cc(N(CCCl)CCCl)ccc1C=Nc1cccnc1 | -74.8% (active)
CC(=O)O[C@H]1C[C@H](O[C@H]2[C@@H](O)C[C@H](O[C@H]3[C@@H](O)C[C@H](O[C@H]4CC[C@@]5(C)C(CCC6C5C[C@@H](O)[C@]5(C)[C@@H](C7=CC(=O)OC7)CC[C@]65O)C4)O[C@@H]3C)O[C@@H]2C)O[C@H](C)[C@H]1O[C@@H]1O[C@H](CO)[C@@H](O)[C@H](O)[C@H]1O (stereo not given in full) | -56.2% (active)
Cc1ccc(C(=O)C2CN(C)CCC2(O)c2ccc(C)cc2)cc1 (stereo not given) | 119% (inactive)
CNC(=O)O/N=C(\SC)C(=O)N(C)C | 116% (inactive)
Cc1ccc(C[As+](c2ccccc2)(c2ccccc2)c2ccccc2)cc1 | -24.3% (active)

SMILES | growth
COC(=O)CCP(CCC(=O)OC)c1ccccc1 | 105% (inactive)
CCOC(=O)c1cnc(SCc2ccc(Cl)c(Cl)c2)nc1N1CC1 | -3.19% (active)
CC[C@]12C=CCN3CC[C@@]4(c5ccc(OC)cc5N(C)[C@H]4[C@@](O)(C(=O)OC)[C@@H]1OC(=O)CCC[P+](c1ccc(C)cc1)(c1ccc(C)cc1)c1ccc(C)cc1)[C@@H]32 | -92.1% (active)
Cc1cc(C(C)(C)c2ccc(O)c(C)c2)ccc1O | 87.8% (inactive)
Cc1cccc(N(C)c2cccc3c2C(=O)[Se]C3)c1C | 16.9% (inactive)
c1ccc(COc2ccc3[nH]cc(CCN(Cc4ccccc4)Cc4ccccc4)c3c2)cc1 | 87.9% (inactive)
Fc1ccc2c(c1)c(-c1nc(-c3c[nH]c4ncccc34)cs1)cn2CCN1CCOCC1 | 43.8% (inactive)
Cn1cccc1C1CC(=O)N(CCC[Se]C#N)C1=O (stereo not given) | 13.6% (inactive)
C=C(C)[C@@]12OC3(/C=C/C=C/CCCCC)O[C@@H]1[C@@H]1[C@@H]4O[C@]4(CO)[C@@H](O)[C@]4(O)C(=O)C(C)=C[C@H]4[C@@]1(O3)[C@H](C)[C@H]2OC(=O)c1ccccc1 | 56.5% (inactive)
COc1cc(C2CC(=O)Nc3nc(N)[se]c32)c(OC)c2c1OCO2 (stereo not given) | 109% (inactive)
CN1[C@@H](CC(=O)c2ccccc2)CCC[C@H]1CC(=O)c1ccccc1 | 101% (inactive)
O=C1C=CC(=O)C2C1C1(Cl)C(Cl)=C(Cl)C2(Cl)C1(Cl)Cl (stereo not given) | 5.2% (active)
CCCCCCCCCCOc1ccc(C(=O)Oc2ccc(CSP3(=O)OCC4OC(n5ccc(=O)[nH]c5=O)C(F)C4OP(=O)(O)OCC4OC(n5cnc6c(N)ncnc65)C(F)C4O3)cc2)cc1 (stereo not given) | 115% (inactive)
C=CC12CCN(CC1)C(C(O)c1ccnc3ccc(OC)cc13)C2 (stereo not given) | 11.6% (inactive)
Oc1ccc(O)c(Cl)c1 | 89.7% (inactive) and 95.1% (inactive)
COc1cc(OC)c(S(=O)(=O)N(CCCl)CCCl)cc1C(=O)/C=C/c1cc(OC)c(OC)c(OC)c1 | -40.5% (active)
C/C=C/CC(C)C(O)[C@H](NC(=O)[C@@H]1CCCN1C(=O)C(C)(C)NC(=O)CCCCCCCCC)C(=O)N[C@@](C)(CC)C(=O)N[C@@H](CCC(N)=O)C(=O)N[C@H](CCC(N)=O)C(=O)NC(C)(C)C(=O)N[C@@](C)(CC)C(=O)N[C@@H](CCC(N)=O)C(=O)N[C@H](CC(C)C)C(=O)N[C@H](CO)CC(C)C (stereo not given in full) | 99.2% (inactive) and -78.2% (active)
CC1=C2C(=C[C@@](C)(COC(=O)c3ccc(S(=O)(=O)F)cc3)[C@@H]2O)C(=O)[C@](C)(O)C12CC2 | -78.8% (active)
CCOC(=O)c1cncn1C(C)c1ccccc1 (stereo not given) | 97.6% (inactive)
CC(C)N=C([Se])NC(=O)c1ccccc1 | -46% (active)
